Screens deposited in PubChem by The Scripps Research Institute Molecular Screening Center.
TbREL1 primary – TbREL1 RNA ligase inhibitors, primary screen, biochemical, FRET fluorescence; RNA-editing ligase 1, mitochondrial (Trypanosoma brucei brucei), P86926; TbREL1 RNA ligation; inhibition, % at 9.66 µM; 0.49% of 89,000 active;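 active = inhibition above the mean inhibition across all screened compounds plus 3 SD, cut at about 11% in these data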
Target sequence (P86926 whole entry, looked up): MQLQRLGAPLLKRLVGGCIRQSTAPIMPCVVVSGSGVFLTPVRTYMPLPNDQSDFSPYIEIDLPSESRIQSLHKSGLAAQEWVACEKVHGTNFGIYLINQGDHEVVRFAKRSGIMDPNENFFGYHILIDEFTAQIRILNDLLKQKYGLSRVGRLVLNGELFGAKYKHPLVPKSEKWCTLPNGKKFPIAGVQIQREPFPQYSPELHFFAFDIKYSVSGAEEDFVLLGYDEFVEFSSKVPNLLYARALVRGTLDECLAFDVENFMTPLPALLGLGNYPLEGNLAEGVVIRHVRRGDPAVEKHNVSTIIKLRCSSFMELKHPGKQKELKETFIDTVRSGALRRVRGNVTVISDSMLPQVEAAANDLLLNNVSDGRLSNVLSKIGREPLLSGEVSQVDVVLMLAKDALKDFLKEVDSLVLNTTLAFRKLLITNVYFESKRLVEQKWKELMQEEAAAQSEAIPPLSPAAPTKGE
TbREL1 conf – TbREL1 RNA ligase inhibitors, confirmation, biochemical, FRET fluorescence, triplicate; shares compounds with TbREL1 primary; TbREL1 RNA ligation; inhibition, % at 9.66 µM; 37% of 390 active; AID 1117282, 2014;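 active = mean inhibition across replicates above a set limit taken from the earlier primary screen, cut at about 11% in these data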
Large screens that a line does not name were inactive (follow-up assays come after a bar, where shown). This is one part of a sample in which hits are shown more often than they occur.

CN1C(=O)[C@@](O)(c2cccn2C)c2cc(Cl)ccc21	none
COc1cccc(C(=O)NCCN2C(=O)C3C4C=CC(C4)C3C2=O)c1 (stereo not given)	none
CCCSc1nnc(NC(=O)CSc2sc3c(O)cc(=O)[nH]c3c2C#N)s1	TbREL1 primary 27.1 | TbREL1 conf 16.1
Cc1ccc(-n2c(Cc3cccs3)nnc2SCC(=O)Nc2ccccc2-c2ccccc2)cc1	none
O=C(/C=C/c1cn(-c2ccccc2)nc1-c1cccnc1)NCCN1CCOCC1	none
Cc1nc2ccccc2n1CC(=O)c1ccc(O)c(O)c1	TbREL1 primary 16 | TbREL1 conf 16
CC(C)c1nc(N(C)S(C)(=O)=O)nc(-c2ccc(F)cc2)c1/C=C/[C@H](O)C[C@@H](O)CC(=O)O	none
O=c1c2c(O)cc(O)cc2oc2c(O)ccc(O[C@H]3O[C@@H](CO)[C@H](O)[C@@H](O)[C@@H]3O)c12	none
S=C(NCc1ccco1)NCc1ccco1	TbREL1 primary 17 | TbREL1 conf inactive
Cc1ccccc1NC(=O)c1ccccn1	none
CCOc1ccc(CCNC(=O)c2ccc3[nH]ccc3c2)cc1OCC	none
Cc1cc(NS(=O)(=O)c2ccc(NC(=S)NC(=O)c3ccccc3)cc2)no1	none
O=C(NNc1cc(Cl)ccc1Cl)C1CCC1	TbREL1 primary 91.4 | TbREL1 conf inactive
O=c1c2cc3cc4c(cc3nc2ncn1CCc1ccccc1)OCO4	TbREL1 primary 14.8 | TbREL1 conf inactive
C=CCN(c1ccccc1)S(=O)(=O)c1cccc(C(=O)NC2CCC(O)CC2)c1 (stereo not given)	none
COc1ccccc1CCC(=O)OCC(=O)NC1CC1	TbREL1 primary 34.5 | TbREL1 conf inactive
COc1ccc(NC(=O)N(CCc2c(C)[nH]c3ccccc23)Cc2cccs2)cc1OC	none
CC(C)(C)c1ccc(-c2noc(CCC(=O)NC3CC3)n2)cc1	none
Nn1c(SCC(=O)Nc2nccs2)nnc1-c1cc(-c2ccccc2)n[nH]1	none
COC(=O)c1ccc(Cn2ccc3ccc(-c4ccc5ccn(C(=O)c6ccccc6OC)c5c4)cc32)cc1	none
CC(C)Nc1nc(NCCOc2ccccc2)c2sccc2n1	TbREL1 primary 14 | TbREL1 conf inactive
Nn1c(SCC(=O)Nc2nccs2)nnc1-c1cc(-c2ccc(F)cc2)n[nH]1	none
CC(C)(C)c1ccc(C(=O)Nc2cc(Cl)c(F)cc2C(=O)O)cc1	TbREL1 primary 12.9 | TbREL1 conf inactive
COc1ccccc1N(Cc1ccccc1)S(=O)(=O)c1cccc(C(=O)Nc2cc(C)ccn2)c1	none
COC(=O)C1=C(C)N(Cc2ccccc2)C(=S)NC1c1ccc(Cl)cc1 (stereo not given)	none
COc1ccc(CNCCC(c2ccccc2)c2ccc(OC(C)C)cc2)cc1OC (stereo not given)	none
COc1ccccc1-c1nnc(SCC#CCOC(=O)c2ccc(F)cc2)o1	none
O=C(NCc1ccco1)C1CCCN(S(=O)(=O)c2ccccc2F)C1 (stereo not given)	none
CC(=O)NCCOc1cccc2ccccc12	none
C=CCc1ccc(OCCCOc2ccc(C)cc2OC)c(OC)c1	none
Cc1cc(C)nc(SCC(=O)Nc2nccs2)n1	none
CCOC(=O)Cc1c(C)nc2cc(-c3ccc(C(C)(C)C)cc3)[nH]n2c1=O	none
CC(=O)C(C(C)=O)C1(O)C(=O)c2ccccc2C1=O	none
Cc1c(NS(=O)(=O)c2cc3c(cc2Br)CCN3C(=O)C2CC2)c(=O)n(-c2ccccc2)n1C	none
CC(C)CNS(=O)(=O)CC1NCc2cc3c(cc21)OCO3 (stereo not given)	none
CCOc1ccccc1OCCN1CCC(Cc2ccccc2)CC1	none
O=C1C[C@@H](O)[C@H](O)c2cccc(O)c21	none
Cn1c(N=Nc2ccc(N3CCOCC3)cc2)[n+](C)c2ccccc21	TbREL1 primary 23 | TbREL1 conf 27
CC(C)(C)c1ccc(C(=O)Nc2ccc(Cl)cc2)cc1	none
CN(C)c1cccc(-c2ccnc(N3CCC(C(N)=O)CC3)n2)c1	none
C[C@@H]1CN([C@@H](C)CO)C(=O)c2cccc(NC(=O)Nc3cccc4ccccc34)c2O[C@H]1CN(C)S(=O)(=O)c1ccc2c(c1)OCCO2	none
Cc1[nH]c2ccccc2c1C(=O)COC(=O)Cn1c(C)nc2ccccc21	none
CC(C)CSc1ncccc1-c1nc2ccccc2[nH]1	none
Cc1ccccc1CN1CCCCC(NC(=O)c2ccc(COc3ccccc3)cc2)C1=O (stereo not given)	none
N#CCSc1nccc(/C=C/c2ccccc2)n1	TbREL1 primary 12 | TbREL1 conf inactive
O=C(N[C@@H](Cc1ccccc1)C(=O)NCP(=O)(O)OC(Cc1ccccc1)C(=O)O)OCc1ccccc1 (stereo not given in full)	none
CN(C)CCNC(=O)/C=C/c1cn(-c2ccccc2)nc1-c1cc2ccccc2oc1=O	TbREL1 primary 11.9 | TbREL1 conf inactive
Cc1ccc(S(=O)(=O)Nc2cc(C(=O)O)ccc2N2CCC(C)CC2)cc1C	none
C[C@H]1[C@@H](NC(=O)c2ccc(O)cc2)CC[C@@]23CCCN2C(=O)CCC[C@@H]13	none
O=C(CCn1nnc(-c2cccs2)n1)N1CCOCC1	none
O=C(Cn1nnc(-c2ccncc2)n1)Nc1ccc(Cl)cc1	none
Cc1ccccc1N1CCN(C(=O)COc2cc(=O)n(C)c3ccccc23)CC1	none
COc1ccc(-c2cc(-c3ccccc3)nc(SCC(=O)Nc3nccs3)c2C#N)cc1	none
C(=C\c1ccccc1)/CSc1nc2ncccc2[nH]1	none
CCC(=O)c1ccccc1OCCCN1CCC(Cc2ccccc2)CC1	TbREL1 primary 11.3 | TbREL1 conf 11.4
Cc1onc(C(=O)N2CCN(C(c3ccc(F)cc3)c3ccc(F)cc3)CC2)c1[N+](=O)[O-]	none
Cc1cc(C)cc(NC(=O)CSc2nc3[nH]c(=O)cc(O)c3s2)c1	none
O=C(O)c1cccc(NS(=O)(=O)c2cccc3cccnc23)c1	none
COc1cccc(CC(=O)N(Cc2ccccc2)c2ccccc2C(=O)Nc2cc(OC)ccc2OC)c1	none
Cc1ccc(-n2c(SCC(=O)Nc3ccc(S(=O)(=O)Nc4cc(C)nc(C)n4)cc3)nnc2-c2ccncc2)cc1	none
COc1cccc(CNc2nc(NCc3ccccc3)nc3ccsc23)c1	TbREL1 primary 13 | TbREL1 conf 14
O=C(O[C@H]1CC[C@@]23CCCN2C(=O)CCC[C@H]3C1)N1CCOCC1	TbREL1 primary 13.7 | TbREL1 conf inactive
COC(=O)C1=C(C)N(Cc2ccc(F)cc2)C(=S)NC1c1ccccc1 (stereo not given)	none
Cc1c(NC(=O)C2CCCN(S(=O)(=O)c3ccc(C(C)(C)C)cc3)C2)c(=O)n(-c2ccccc2)n1C (stereo not given)	none
